# Measured values: PubChem BioAssay (NCATS)
# Results filed as inconclusive are left out. Activity calls are given as the source filed them. Unless noted, calls follow the shape of the dose curve; as a rule, active = well fitted curve in either direction with a large enough effect (not every such curve was filed as active); inconclusive = small, poorly fitted or top-dose-only effect, or another doubt; inactive = flat fitted curve, though single readings scatter.
# Key:
# [1] = target: Cytochrome P450 2C9 (Homo sapiens) (UniProt P11712); test: qHTS Assay for Inhibitors and Substrates of Cytochrome P450 2C9 (AID 883; active = well fitted inhibition curve with a large enough effect; also: potency is read from the fitted curve at half-maximal effect; nearly all actives have a fitted effect of over 60% in size)
# Cytochrome P450 2C9 (Homo sapiens), sequence (P11712 whole entry, looked up): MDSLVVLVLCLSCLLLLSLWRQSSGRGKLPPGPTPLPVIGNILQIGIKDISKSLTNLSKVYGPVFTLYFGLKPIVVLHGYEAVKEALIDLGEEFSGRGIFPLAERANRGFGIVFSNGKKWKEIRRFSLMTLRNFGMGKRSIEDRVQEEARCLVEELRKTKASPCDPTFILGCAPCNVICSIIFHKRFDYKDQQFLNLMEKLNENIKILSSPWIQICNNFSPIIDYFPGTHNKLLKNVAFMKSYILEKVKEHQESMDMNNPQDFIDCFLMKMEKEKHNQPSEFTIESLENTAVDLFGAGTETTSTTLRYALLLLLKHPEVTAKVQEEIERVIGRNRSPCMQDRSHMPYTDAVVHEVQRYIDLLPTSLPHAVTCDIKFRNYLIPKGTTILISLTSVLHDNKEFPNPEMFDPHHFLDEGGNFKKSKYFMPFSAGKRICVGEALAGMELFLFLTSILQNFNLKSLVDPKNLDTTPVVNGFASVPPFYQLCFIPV
# Method in brief: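 Human CYP2C9 (10nM) hydroxylated Luciferin-H (100uM, at its KM) to luciferin in 25mM KPO4. Compound was preincubated 10 min at 37C, then NADPH regeneration started a 60 min reaction at 37C. Luminescence was read after detection reagent, normalized to 57uM sulphaphenazole.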
# [2] = qHTS profiling of the MIPE4 collection as inhibitors of Plasmodium falciparum (3D7) proliferation (AID 743344; call rule not given here;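 also: scaled between DMSO vehicle wells and 0.29 µM artemisinin as full inhibition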); conditions: P. falciparum 3D7 in erythrocytes, SYBR Green DNA fluorescence, 72 h; at 28.5 µM (top of the series)
# Method in brief: (§1)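 Parasite DNA was quantified by SYBR Green I fluorescence (ex 485, em 535 nm) after overnight lysis in saponin/Triton buffer at room temperature. Cultures at 0.3% parasitemia and 2.5% hematocrit were first exposed to compound for 72 h at 37 C; signals were normalised to artemisinin (0.29 uM) and vehicle wells.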
# [3] = qHTS profiling of the MIPE4 collection as inhibitors of Plasmodium falciparum (DD2) proliferation (AID 743345; call rule not given here); conditions: P. falciparum Dd2 in erythrocytes, SYBR Green DNA, 72 h; at 28.5 µM (top of the series)
# Method in brief: as §1
# [4] = qHTS profiling of the MIPE4 collection as inhibitors of Plasmodium falciparum (DD2) proliferation (Rep 2) (AID 743346; call rule not given here); conditions: P. falciparum Dd2 in erythrocytes, SYBR Green DNA, 72 h; at 28.5 µM (top of the series)
# Method in brief: as §1
# [5] = qHTS profiling of the MIPE4 collection as inhibitors of Plasmodium falciparum (HB3) proliferation (AID 743347; call rule not given here;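 also: plate controls were DMSO vehicle wells for no effect and artemisinin wells for full effect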); conditions: P. falciparum HB3 in erythrocytes, SYBR Green DNA, 72 h; at 28.5 µM (top of the series)
# Method in brief: as §1
# [6] = target: Glucocorticoid receptor (Homo sapiens) (UniProt P04150); test: GR-EFC Redistribution (AID 451; calls by dose curve; also: potency is read from the fitted curve at half-maximal effect); conditions: CHO-K1 GR-EFC translocation, beta-gal luminescence, 2 h
# Glucocorticoid receptor (Homo sapiens), sequence (P04150 whole entry, looked up, the tested form may be a part): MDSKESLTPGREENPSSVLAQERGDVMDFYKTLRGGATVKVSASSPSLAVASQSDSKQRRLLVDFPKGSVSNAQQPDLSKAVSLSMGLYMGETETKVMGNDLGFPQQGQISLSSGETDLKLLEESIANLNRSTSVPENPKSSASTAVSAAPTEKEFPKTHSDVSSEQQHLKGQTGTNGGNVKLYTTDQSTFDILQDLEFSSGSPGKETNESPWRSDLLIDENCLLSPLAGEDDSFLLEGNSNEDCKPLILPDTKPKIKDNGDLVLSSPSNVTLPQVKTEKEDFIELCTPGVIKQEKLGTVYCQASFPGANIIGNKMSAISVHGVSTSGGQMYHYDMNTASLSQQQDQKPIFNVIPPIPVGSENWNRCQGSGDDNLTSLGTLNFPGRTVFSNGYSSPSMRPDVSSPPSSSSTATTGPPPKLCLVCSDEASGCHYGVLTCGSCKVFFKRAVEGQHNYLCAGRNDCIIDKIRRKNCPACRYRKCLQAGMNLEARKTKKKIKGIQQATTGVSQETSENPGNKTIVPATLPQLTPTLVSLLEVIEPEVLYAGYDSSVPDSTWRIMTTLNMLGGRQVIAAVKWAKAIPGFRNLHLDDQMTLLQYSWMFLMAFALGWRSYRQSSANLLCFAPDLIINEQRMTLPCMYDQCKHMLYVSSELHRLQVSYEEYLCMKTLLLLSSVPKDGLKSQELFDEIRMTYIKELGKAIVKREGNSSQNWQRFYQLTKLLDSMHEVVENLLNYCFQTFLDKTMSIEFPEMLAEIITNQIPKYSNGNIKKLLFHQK
# Method in brief: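 CHO-K1 cells stably expressing nuclear-localized β-gal enzyme acceptor and GR fused C-terminally to the enzyme donor fragment; ligand-driven nuclear translocation restores β-gal by complementation. Compounds titrated up to 46 uM final, 2 h at 37 °C; luminescence read.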
# [7] = AP1 Signaling Pathway (AID 357); conditions: ME-180 AP-1-bla reporter, EGF-induced, beta-lactamase ratio, 5 h; at 7.69 µM (top of the series) unless noted; also: % is scaled to controls: 0 for no effect and ±100 for the full control effect
# Method in brief: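 ME-180 cells with beta-lactamase reporter under AP-1 response element, stimulated with EC50 EGF; compounds tested in titration series, 5 h at 37 °C. CCF4 substrate added 2.5 h at room temperature; 460/530 nm emission ratio gave %activity and AC50.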
# [8] = NFAT Signaling Pathway (AID 444); conditions: Jurkat NFAT-bla M1, carbachol, beta-lactamase ratio, 5 h; at 7.69 µM (top of the series) unless noted;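 also: carbachol stimulus at about its EC50 of 1 µM final; % is scaled to controls: 0 for no effect and ±100 for the full control effect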
# Method in brief: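 Jurkat cells carrying an NFAT-driven β-lactamase reporter and co-transfected muscarinic M1 receptor were treated with compound plus carbachol (1 uM final, an EC50 level) for 5 h at 37 °C. CCF4 loading followed for 1 h at RT; 460/530 nm ratio gave %activity.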
# [9] = Stat Signaling Pathway (AID 446);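 also: ME-180 cervical cancer cells given 40 pM IL-6 alongside compound; SIE-controlled beta-lactamase reporter measured as 460/530 nm FRET emission ratio; % is scaled to controls: 0 for no effect and ±100 for the full control effect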
# Method in brief: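 Normalization used AC90 stimulation (300 pM IL-6) and AC90 inhibition (125 nM pan-JAK inhibitor at 40 pM IL-6). The underlying signal is SIE-driven beta-lactamase in ME-180 cells after 5 h IL-6 exposure with compound.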
# [10] = target: Lysosomal acid glucosylceramidase (Homo sapiens) (UniProt P04062); test: Glucocerebrosidase-p2 (AID 348; in the data active = potency below about 10 µM; also: potency is read from the fitted curve at half-maximal effect); conditions: purified GBA, blue fluorogenic substrate, 40 min
# Lysosomal acid glucosylceramidase (Homo sapiens), sequence (P04062 whole entry, looked up): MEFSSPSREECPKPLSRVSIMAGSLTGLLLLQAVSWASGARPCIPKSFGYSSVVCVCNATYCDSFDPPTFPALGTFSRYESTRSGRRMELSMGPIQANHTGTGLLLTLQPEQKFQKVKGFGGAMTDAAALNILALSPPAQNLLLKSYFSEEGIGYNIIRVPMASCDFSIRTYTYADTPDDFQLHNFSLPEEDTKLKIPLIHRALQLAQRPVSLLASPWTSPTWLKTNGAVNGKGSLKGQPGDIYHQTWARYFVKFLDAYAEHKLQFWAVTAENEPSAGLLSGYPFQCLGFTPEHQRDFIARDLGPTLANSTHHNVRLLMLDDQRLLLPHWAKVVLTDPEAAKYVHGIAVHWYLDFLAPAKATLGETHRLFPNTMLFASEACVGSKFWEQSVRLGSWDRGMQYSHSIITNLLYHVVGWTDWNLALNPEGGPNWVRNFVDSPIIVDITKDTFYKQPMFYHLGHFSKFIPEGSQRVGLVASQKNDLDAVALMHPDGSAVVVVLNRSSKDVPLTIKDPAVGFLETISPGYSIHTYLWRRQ
# Method in brief: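 Normal human glucocerebrosidase (0.2 nM) with blue fluorogenic substrate (80 uM final) in citrate/phosphate pH 5.9 with 10mM sodium taurocholate, 0.01% tween-20; 40 min RT, NaOH/glycine stop; fluorescence Ex 365/Em 440; AC50 from a titration from 0.6 nM upwards.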
structure (smiles),measurement,setting,value
O=c1cc(-c2cccc(O)c2)oc2c(O)c(O)ccc12,Potency,[1],1.58 µM (active)
Nc1cccc(-c2csc(NC(=O)CCCCCCC(=O)NO)n2)c1,"parasite growth, % of DMSO control",[2],5.04%
same,"parasite growth remaining, % of DMSO control (lower = more inhibition)",[3],7.08%
same,"parasite growth, % of control (lower = inhibition)",[4],11.6%
same,"growth, % of control",[5],8.11%
COc1c2ccoc2cc2oc(=O)ccc12,Potency,[6],> 46 µM (inactive)
O=C1c2ccccc2C(=O)C1c1ccc2ccccc2n1,"activity change, negative = inhibition",[7],13% [at 17.2 µM] (inactive)
same,"activity change, negative = inhibition",[8],21.8% [at 17.2 µM] (inactive)
same,outcome,[9],inactive
CN1CC[C@H](CN2c3ccccc3Sc3ccccc32)C1,Potency,[10],> 11.4 µM (inactive)
same,"activity change, negative = inhibition",[8],-75.3% (active)
same,outcome,[9],inactive
